These results are taken from PubChem BioAssay (Tox21).

Structures are written as SMILES. “And” between values parts separate entries of the source, which are not always exact repeats. Equal entries are not always repeated. Inconclusive results are not listed. The source made the active and inactive calls. Unless noted, the call rests on the fitted dose curve.

Assay [1] is described as follows: Nuclear factor erythroid 2-related factor 2/antioxidant responsive element (Nrf2/ARE) small molecule agonists: luciferase reporter gene qHTS assay in human keratinocytes (AID 1919969). Further: nearly all actives have a fitted effect of over 35% in size. Further: potency means the concentration at half of the fitted maximal effect.
In assay [2] the target is Gonadotropin-releasing hormone receptor (Homo sapiens) (UniProt P30968). Put plainly: Human gonadotropin-releasing hormone receptor (GnRHR) small molecule agonists, calcium flux assay in GnRHR-HEK293 cells (AID 1920063). Further: nearly all actives have a fitted effect of over 35% in size. The essentials: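 Agonist mode: compounds at 15 concentrations, in triplicate, went onto calcium dye-loaded GnRHR-HEK293 cells. Intracellular calcium was then followed as 480/540 nm fluorescence at 1 s intervals over 3 min.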
Sequence of Gonadotropin-releasing hormone receptor (Homo sapiens) (P30968 whole entry, looked up): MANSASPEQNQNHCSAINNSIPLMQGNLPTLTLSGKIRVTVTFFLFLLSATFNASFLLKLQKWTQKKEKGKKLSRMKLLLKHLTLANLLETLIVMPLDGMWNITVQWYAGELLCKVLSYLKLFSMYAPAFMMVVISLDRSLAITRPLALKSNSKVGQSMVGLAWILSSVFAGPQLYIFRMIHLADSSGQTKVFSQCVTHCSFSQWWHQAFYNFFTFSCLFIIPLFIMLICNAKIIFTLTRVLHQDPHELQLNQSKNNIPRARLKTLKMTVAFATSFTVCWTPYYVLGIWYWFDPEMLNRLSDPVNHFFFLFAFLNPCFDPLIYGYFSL

In assay [3] the target is KiSS-1 receptor (Homo sapiens) (UniProt Q969F8). Put plainly: Human kisspeptin (KISS1R) small molecule agonists, calcium flux assay in KISS1R-HEK293 cells (AID 1920064; active means well fitted activation curve with a large enough effect in the repeat runs). Put shortly: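 Agonist mode: intracellular calcium rise tracked at 1 s intervals over 3 min (480/540 nm) immediately after compound addition to dye-loaded KISS1R-HEK293 stable cells. Each compound tested at 15 concentrations in triplicate.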
Sequence of KiSS-1 receptor (Homo sapiens) (Q969F8 whole entry, looked up): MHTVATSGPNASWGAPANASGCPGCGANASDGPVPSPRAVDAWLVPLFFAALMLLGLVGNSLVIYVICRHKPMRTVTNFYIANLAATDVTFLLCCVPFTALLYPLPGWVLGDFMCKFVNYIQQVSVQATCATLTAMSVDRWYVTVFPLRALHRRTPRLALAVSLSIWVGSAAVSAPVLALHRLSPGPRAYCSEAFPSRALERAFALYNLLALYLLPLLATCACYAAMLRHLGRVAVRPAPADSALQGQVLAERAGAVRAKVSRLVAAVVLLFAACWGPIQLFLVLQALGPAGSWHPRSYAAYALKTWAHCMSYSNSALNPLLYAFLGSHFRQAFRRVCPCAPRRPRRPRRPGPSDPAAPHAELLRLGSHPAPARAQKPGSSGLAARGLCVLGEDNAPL

The nature of assay [4]: G protein-coupled receptor (GPCR) small molecule agonists, calcium flux assay: HEK293 wild type cell line counter screen (AID 1920065). The essentials:
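Calcium flux counter screen: compound added in agonist mode at 15 concentrations in triplicate to dye-loaded parental HEK293 cells. Fluorescence (480/540) read kinetically for 3 min; ATP served as positive control.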

Assay [5] in a line: p53 small molecule agonists, cell-based qHTS assay with human liver microsomes: qHTS cell viability counter screen (AID 1963579). Further: nearly all actives have a fitted effect of over 45% in size. Further: potency means the concentration at half of the fitted maximal effect. The essentials: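 Metabolically activated exposure: compounds, human liver microsomes and NADPH (0.5 mg/mL final apiece) were added to p53RE-bla cells seeded 5 h earlier, left 16 h at 37 C, and then assessed for viability by CellTiter-Glo luminescence.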

The nature of assay [6]: p53 small molecule agonists, cell-based qHTS assay with rat liver microsomes: qHTS cell viability counter screen (AID 1963580). Further: nearly all actives have a fitted effect of over 45% in size. The essentials:
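After the beta-lactamase ratio was read, CellTiter-Glo was added to the same wells and luminescence measured at 30 min; cells had been treated 16 h at 37 C with compounds, rat liver microsomes and NADPH (0.5 mg/mL final each).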

A short description of assay [7]: p53 small molecule agonists, cell-based qHTS assay: qHTS cell viability counter screen (AID 1963581). Further: nearly all actives have a fitted effect of over 45% in size. Put shortly:
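Counter screen read by CellTiter-Glo luminescence (ATP content, 30 min at room temperature), run in the same wells as the beta-lactamase reporter read. HCT-116 p53RE-bla cells saw compounds for 16 h at 37 C.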

For assay [8], the target named is 5-hydroxytryptamine receptor 2A (Homo sapiens) (UniProt P28223). Put plainly: 5-hydroxytryptamine receptor 2A (HTR2A) small molecule agonists, cell-based qHTS assay (AID 1963587). Further: nearly all actives have a fitted effect of over 30% in size. Put shortly:
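CHO cells stably expressing human HTR2A, plated 18 h, loaded with calcium dye 1 h at 37 C. Agonist mode: compounds added and intracellular calcium fluorescence recorded kinetically for 2 min at 1 sec intervals.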

Assay [9] has as its target Muscarinic acetylcholine receptor M1 (Homo sapiens) (UniProt P11229). Put plainly: Cholinergic receptor muscarinic 1 (CHRM1) small molecule antagonists, cell-based qHTS assay (AID 1963588). Further: nearly all actives have a fitted effect of over 40% in size. The essentials:
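Compounds were tested at 15 concentrations in three independent runs. Dye-loaded CHRM1-CHO cells were exposed 5 min at room temperature before stimulation by acetylcholine added at 50nM. Intracellular calcium was read kinetically on FDSS for 3 min.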

The target is the same in assay [10]. Put plainly: Cholinergic receptor muscarinic 1 (CHRM1) small molecule agonists, cell-based qHTS assay (AID 1963589). Further: nearly all actives have a fitted effect of over 35% in size. The essentials: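 Agonist-mode calcium-flux screen: compounds at 15 concentrations, three independent runs, were pin-transferred onto dye-loaded human CHRM1-CHO cells. Fluorescence was then recorded kinetically every second over minutes.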
The nature of assay [11]: cAMP Responsive Elements (CRE) small molecule antagonists, cell-based qHTS assay (AID 1963591; active means well fitted inhibition curve with a large enough effect in the signal ratio in the repeat runs, not every such curve was filed as active; the % refers to the signal ratio). Put shortly:
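Antagonist mode: compounds are added alongside the adenylyl cyclase activator NKH477 (0.25 uM final) to CRE-bla HEK293T cells for 3 h. LiveBLAzer FRET substrate, 2 h at room temperature, reports bla expression.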

Assay [12] addresses Beta-2 adrenergic receptor (Homo sapiens) (UniProt P07550). Put plainly: Adrenergic beta2 receptor (ADRB2) small molecule antagonists, cell-based qHTS assay (AID 1963592). Further: series mostly up to about 92 µM; nearly all actives have a fitted effect of over 50% in size. Put shortly:
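Assay format: CHO-ADRB2 cells, 18-20hr seeding at 37C/5% CO2, then compound plus 1nM isoproterenol agonist mix for 0.5hr RT. Homogeneous time-resolved fluorescence cAMP detection after 1hr, expressed as 665/615 nm ratio.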

For assay [13] the target is unchanged. Put plainly: Adrenergic beta2 receptor (ADRB2) small molecule agonists, cell-based qHTS assay (AID 1963593).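 Further: CHO cells stably overexpressing human ADRB2.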 The essentials:
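CHO cells stably over-expressing ADRB2 were plated overnight at 37C, then dosed with compounds plus a stimulation mix containing 100uM IBMX and 25uM Ro-20-1724 for 0.5hr at room temperature. cAMP was measured by HTRF competition, 1hr.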

For assay [14], the target named is D(2) dopamine receptor (Homo sapiens) (UniProt P14416). Put plainly: Dopamine D2 receptor (DRD2) small molecule agonists, cell-based qHTS assay (AID 1963594). Further: nearly all actives have a fitted effect of over 35% in size. The essentials: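 HEK293 cells stably expressing human DRD2, pre-treated with PDE inhibitor Ro20-1724 (0.1 mM final) and compound 10 min at room temperature, then stimulated with NKH477 (200nM […]) for 30 min. cAMP read by HTRF (665/620 nm).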
Sequence of D(2) dopamine receptor (Homo sapiens) (P14416 whole entry, looked up): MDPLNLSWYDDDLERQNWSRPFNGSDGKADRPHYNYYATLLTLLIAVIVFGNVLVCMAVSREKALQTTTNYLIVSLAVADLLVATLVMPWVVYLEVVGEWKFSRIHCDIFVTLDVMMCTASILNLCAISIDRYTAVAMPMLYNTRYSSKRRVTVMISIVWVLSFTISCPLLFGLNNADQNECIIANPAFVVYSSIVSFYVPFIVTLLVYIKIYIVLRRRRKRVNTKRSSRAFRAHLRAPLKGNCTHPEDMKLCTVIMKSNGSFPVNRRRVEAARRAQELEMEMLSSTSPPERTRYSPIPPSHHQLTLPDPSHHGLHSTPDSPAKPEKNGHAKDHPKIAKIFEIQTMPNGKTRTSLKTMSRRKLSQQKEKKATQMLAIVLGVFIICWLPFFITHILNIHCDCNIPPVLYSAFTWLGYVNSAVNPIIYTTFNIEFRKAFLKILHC

Assay [15] has the same target. Put plainly: Dopamine D2 receptor (DRD2) small molecule antagonists, cell-based qHTS assay (AID 1963595; active means well fitted inhibition curve with a large enough effect in the signal ratio in the repeat runs, with a control signal flat; the % refers to the signal ratio; further: potency means the concentration at half of the fitted maximal effect). Put shortly:
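Cells were plated and grown for 24 h at 37 °C. Ro20-1724 (0.1 mM final) went in first, then compound for 10 min. NKH477 (200 nM) with quinpirole (12 nM) followed for 30 min at RT, then HTRF detection reagents for 1 h.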

Assay [16] has as its target 5-hydroxytryptamine receptor 2A (Homo sapiens) (UniProt P28223). Put plainly: 5-hydroxytryptamine receptor 2A (HTR2A) small molecule antagonists, cell-based qHTS assay (AID 1963586). Further: nearly all actives have a fitted effect of over 45% in size. The essentials:
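CHO cells stably expressing human HTR2A were plated for 18 h at 37 C, then loaded with calcium dye for 1 h. Compounds were preincubated 5 min at room temperature before DOI (4 nM solution) was added. Kinetic fluorescence was read for 3 min.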

Assay [17] is described as follows: cAMP Responsive Elements (CRE) small molecule agonists, cell-based qHTS assay (AID 1963590). Put shortly: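 Agonist mode: compound added to CRE-bla HEK 293T cells (2,000/well, 18 h after plating) for 3 h at 37 C/5% CO2. Reporter activity detected via FRET beta-lactamase substrate, 2 h room-temperature loading.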

Sequence of 5-hydroxytryptamine receptor 2A (Homo sapiens) (P28223 whole entry, looked up): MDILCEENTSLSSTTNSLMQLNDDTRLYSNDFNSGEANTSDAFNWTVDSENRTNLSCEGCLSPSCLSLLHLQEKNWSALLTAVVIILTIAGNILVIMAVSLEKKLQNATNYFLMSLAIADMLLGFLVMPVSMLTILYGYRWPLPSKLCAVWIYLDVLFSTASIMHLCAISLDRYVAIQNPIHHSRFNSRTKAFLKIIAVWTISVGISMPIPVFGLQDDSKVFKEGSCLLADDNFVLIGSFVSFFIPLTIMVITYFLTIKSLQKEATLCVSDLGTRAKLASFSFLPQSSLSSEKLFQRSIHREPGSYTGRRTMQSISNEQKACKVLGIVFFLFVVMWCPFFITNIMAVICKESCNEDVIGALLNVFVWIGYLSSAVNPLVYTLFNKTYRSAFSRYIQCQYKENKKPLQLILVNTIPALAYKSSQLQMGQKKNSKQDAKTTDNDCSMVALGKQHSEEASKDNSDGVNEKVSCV
Sequence of Beta-2 adrenergic receptor (Homo sapiens) (P07550 whole entry, looked up): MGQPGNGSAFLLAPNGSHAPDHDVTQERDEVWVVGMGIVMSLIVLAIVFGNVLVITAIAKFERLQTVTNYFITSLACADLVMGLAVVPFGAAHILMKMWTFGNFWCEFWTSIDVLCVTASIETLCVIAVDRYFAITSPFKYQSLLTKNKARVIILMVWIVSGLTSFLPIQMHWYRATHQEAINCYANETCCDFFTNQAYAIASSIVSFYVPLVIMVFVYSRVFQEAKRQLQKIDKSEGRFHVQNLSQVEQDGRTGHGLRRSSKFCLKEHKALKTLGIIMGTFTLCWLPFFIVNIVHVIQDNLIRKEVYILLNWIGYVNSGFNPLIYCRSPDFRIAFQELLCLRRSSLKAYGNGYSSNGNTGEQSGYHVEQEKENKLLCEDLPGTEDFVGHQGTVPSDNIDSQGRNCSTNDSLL
Sequence of Muscarinic acetylcholine receptor M1 (Homo sapiens) (P11229 whole entry, looked up): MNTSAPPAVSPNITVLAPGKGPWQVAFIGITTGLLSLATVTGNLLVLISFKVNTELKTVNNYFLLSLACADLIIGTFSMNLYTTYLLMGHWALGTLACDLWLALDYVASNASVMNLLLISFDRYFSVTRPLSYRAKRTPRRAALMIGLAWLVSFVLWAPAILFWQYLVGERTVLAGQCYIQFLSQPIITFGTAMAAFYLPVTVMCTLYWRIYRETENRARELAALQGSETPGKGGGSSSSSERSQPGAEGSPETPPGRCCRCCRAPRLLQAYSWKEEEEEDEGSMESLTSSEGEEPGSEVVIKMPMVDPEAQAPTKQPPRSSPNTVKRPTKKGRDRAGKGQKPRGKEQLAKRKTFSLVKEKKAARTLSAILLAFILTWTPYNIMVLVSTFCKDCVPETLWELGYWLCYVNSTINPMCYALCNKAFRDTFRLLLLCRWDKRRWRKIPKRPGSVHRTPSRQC

For `COc1nccnc1NS(=O)(=O)c1ccc(N)cc1`, the Potency result in assay [1], in [2], in [3], in assay [4], in [5] and in assay [6] was “inactive” throughout. Further, the Potency result in assay [7], in assay [8], in assay [9], in [10], in [11] and in [12] was “inactive” throughout. The Potency result in [13], in [14] and in [15] was “inactive” in each case.
On to `Nc1ncn([C@H]2C[C@H](O)[C@@H](CO)O2)c(=O)n1`, for which the Potency result in assay [1], in [2], in assay [3], in assay [4], in assay [5] and in assay [7] was “inactive” in each case. The Potency result in [16], in [8], in assay [9], in [10], in [17] and in assay [11] was “inactive” in each case. Moreover, the Potency result in assay [12], in [13] and in assay [14] was “inactive” each time.
With `Oc1cc(Cl)cc(Cl)c1Cl`, the Potency in [1] is 49.7 µM (active); in assay [5], 29.6 µM (active). Further, the Potency result in assay [2], in [3], in [4], in assay [8], in assay [9] and in assay [10] was “inactive” in each case. Further, the Potency entry in [14] and in assay [15] was “inactive” throughout.
In the case of `Fc1ccc(C(c2ccc(F)cc2)N2CCN(C/C=C/c3ccccc3)CC2)cc1`, the Potency entry in [1], in assay [2], in assay [3], in assay [4], in assay [5] and in [6] was “inactive” each time. In addition, the Potency result in [7], in assay [12] and in [14] was “inactive” in each case. In addition, the Potency in assay [15] was 16.8 µM (active).
Take `CCCCCCCCOC(=O)c1ccc(O)cc1`: the Potency entry in assay [1], in assay [2], in assay [3], in [4], in assay [6] and in [16] was “inactive” in each case. Further, the Potency entry in [9], in assay [10], in assay [17], in [12], in assay [14] and in [15] was “inactive” throughout. Further, the Potency in assay [5] is 45.8 µM (active).
`CCCCCCCCCCCCCCC`: the Potency entry in assay [1], in [2], in assay [3], in assay [4], in assay [5] and in assay [6] was “inactive” in each case. Besides, the Potency entry in [7], in assay [8], in assay [9], in assay [10], in assay [17] and in assay [11] was “inactive” throughout. In addition, the Potency result in [12], in assay [14] and in assay [15] was “inactive” each time.
On to `CCO[Si](CCC1CCC2OC2C1)(OCC)OCC` (centres undefined), for which the Potency entry in [1], in assay [2], in assay [3], in [4], in assay [5] and in [6] was “inactive” throughout. The Potency result in assay [7], in [16], in [8], in [10], in [17] and in assay [11] was “inactive” each time. In addition, the Potency entry in [12], in assay [13], in assay [14] and in assay [15] was “inactive” throughout.
Regarding `COC(=O)Nc1nc2ccc(C(=O)c3ccccc3)cc2[nH]1`, the Potency in assay [1] was 3.76 µM (active). Moreover, the Potency entry in [2], in [3], in [4], in assay [6], in [12] and in [14] was “inactive” throughout. Besides, the Potency result in assay [15] is “inactive”.
Take `c1cc(N(CC2CO2)CC2CO2)ccc1OCC1CO1` (centres undefined): the Potency in [1] was 27.3 µM (active) and 24.3 µM (active). The Potency entry in assay [2], in [3], in [4], in assay [5], in assay [6] and in assay [7] was “inactive” in each case. Besides, the Potency entry in assay [16], in assay [8], in [10], in [12], in assay [14] and in assay [15] was “inactive” each time.
Turning to `CC(=O)SCC(CC(=O)c1ccc(C)cc1)C(=O)O` (centres undefined), the Potency result in assay [1], in [2], in assay [3], in assay [4], in assay [5] and in assay [6] was “inactive” in each case. Further, the Potency entry in [16], in [8], in assay [9], in assay [10], in assay [11] and in assay [12] was “inactive” in each case. Also, the Potency entry in assay [13] and in assay [14] was “inactive” in each case.
As to `CN(C)CCCN1c2ccccc2Sc2ccc(C(F)(F)F)cc21`, the Potency entry in [1], in assay [2], in assay [3], in assay [4], in assay [5] and in assay [6] was “inactive” throughout. For the same molecule, the Potency result in assay [7], in assay [9], in assay [10], in assay [11], in [12] and in assay [14] was “inactive” throughout. The Potency in assay [15] is 0.0596 µM (active).
Turning to `CCCCCCCC/C=C\CCCCCCCC(=O)OCC`, the Potency entry in assay [1], in assay [2], in assay [3], in assay [4], in assay [16] and in [8] was “inactive” throughout. Besides, the Potency entry in assay [9], in assay [10], in [11], in assay [12], in assay [14] and in assay [15] was “inactive” throughout.
`CCCCNc1ccc(C(=O)OCCOCCOCCOCCOCCOCCOCCOCCOCCOC)cc1`: the Potency result in assay [1], in assay [2], in assay [3], in assay [4], in assay [5] and in assay [6] was “inactive” each time. Moreover, the Potency result in [16], in assay [8], in [9], in assay [10], in [11] and in assay [12] was “inactive” in each case. The Potency result in assay [13] and in assay [15] was “inactive” throughout.
Regarding `CCCCCCOc1ccc(O)cc1`, the values for the Potency in assay [1] and in assay [15] were 21.7 µM (active) and 48.6 µM (active), respectively. Also, the Potency entry in [2], in assay [3], in assay [4], in assay [5], in [16] and in assay [8] was “inactive” each time. Further, the Potency result in [9], in [10] and in assay [14] was “inactive” in each case.
